Our source for the growth values is PubChem BioAssay (NCI).

The structures appear in SMILES notation. The panel holds about 83,000 compounds, 20% with a hit somewhere; the sample as a whole holds those more often.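 Interpretation: 100, growth as untreated; towards 0, rising growth inhibition; 0, no net growth; 0 to -100, cell death. Compounds scoring below 10 were considered active.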 Values without a mark were called inactive. Active and inactive are the calls of the source.

Test systems include T-47D breast; BT-549 breast; MDA-MB-435 melanoma; SW-620 colon; MCF7 breast; HCT-116 colon; HCC-2998 colon; KM12 colon.
Assay in all cases: NCI-60 one-dose screen, 48 h (100 = growth as untreated, 0 = no growth, -100 = all killed)
Conditions in all cases: 10 µM unless noted

Regarding `COc1ccccc1-[n+]1cc(-c2ccc(-c3ccccc3)cc2)n2c1CCCCC2`, the growth was -5.11% (active) in the assay on T-47D breast; -1.37% (active) in the assay on BT-549 breast; 6.5% (active) in the assay on MDA-MB-435 melanoma; 14.6% in the assay on SW-620 colon; 4.74% (active) in the assay on MCF7 breast; 6.3% (active) with HCT-116 colon. The growth is 21.5% with HCC-2998 colon and 4.15% (active) in the assay with KM12 colon.

In the case of `Cc1ccc(C)c2c1SC1=NNC(Oc3ccc(Cl)cc3)=C(C#N)C(=N)N12`, the growth is 84.4% in the assay with T-47D breast; 107% with BT-549 breast; 113% with MDA-MB-435 melanoma; 104% with SW-620 colon; 89.5% in the assay with MCF7 breast; 108% in the assay on HCT-116 colon. The growth in the assay with HCC-2998 colon was 105%; with KM12 colon it was 109%.

For the molecule `O=c1nc(-c2ccccc2)c2cc(-c3ccc(N4CCOCC4)cc3)ccc2[nH]1`, the growth was 52.4% with T-47D breast; 88% with BT-549 breast; 76.6% in the assay on MDA-MB-435 melanoma; 86.8% in the assay on SW-620 colon; 71.2% in the assay on MCF7 breast; 74.3% with HCT-116 colon. Moreover, the growth was 98% with HCC-2998 colon and 85.7% in the assay with KM12 colon.

With `C=CCOc1ccc2c(C)cc(=O)oc2c1`, the growth in the assay with T-47D breast was 105%; with BT-549 breast it was 109%; in the assay with MDA-MB-435 melanoma it was 98.3%; with SW-620 colon it was 109%; with MCF7 breast, 98.2%; in the assay with HCT-116 colon, 105%. The growth in the assay on HCC-2998 colon is 100%; in the assay with KM12 colon, 105%.

`CC(C)CC1NC(=O)C(CC(C)C)N(CO)C1=O` (stereo not drawn): the growth is 96.5% in the assay with T-47D breast; 101% in the assay on BT-549 breast; 111% with MDA-MB-435 melanoma; 112% in the assay with SW-620 colon; 92.7% with MCF7 breast; 98.8% with HCT-116 colon. Also, the growth is 102% in the assay with HCC-2998 colon and 110% in the assay with KM12 colon.

Consider `O=C(CSc1nnc(Cc2ccccc2Nc2c(Cl)cccc2Cl)n1-c1ccccc1)N1N=C(c2ccc3ccccc3c2)CC1c1ccc(Cl)cc1` (stereo not drawn), for which the growth with T-47D breast is 71.5%; in the assay on BT-549 breast it was 103%; in the assay on MDA-MB-435 melanoma, 98.8%; in the assay on SW-620 colon, 108%; in the assay on MCF7 breast, 95%; in the assay with HCT-116 colon, 86.4%. The values for the growth with HCC-2998 colon and in the assay with KM12 colon were 93.7% and 108%, respectively.

As for `Oc1ccc(-c2nc3ccccc3s2)cc1CN(Cc1ccccn1)Cc1ccccn1`, the growth is 12.8% in the assay on T-47D breast; 18.5% with BT-549 breast; 26.6% in the assay on MDA-MB-435 melanoma; 20.1% with SW-620 colon; 14.8% in the assay on MCF7 breast; 15.5% with HCT-116 colon. Further, the growth in the assay on HCC-2998 colon is 5.52% (active); in the assay with KM12 colon it was 24.8%.

As for `CS(=O)(=O)c1ccc(C(=O)N2N=C(c3ccccc3)CC2c2ccc3c(c2)OCO3)cc1` (stereo not drawn), the growth was 78.5% in the assay with T-47D breast; 86.3% in the assay with BT-549 breast; 113% in the assay on MDA-MB-435 melanoma; 100% in the assay with SW-620 colon; 84.1% with MCF7 breast; 81.7% with HCT-116 colon. In addition, the growth is 99.3% in the assay with HCC-2998 colon and 93.6% in the assay on KM12 colon.

In the case of `CC(C)N(C(=S)SSC(=S)N(C(C)C)C(C)C)C(C)C`, the growth is 86.8% with T-47D breast; 107% in the assay with BT-549 breast; 99.6% in the assay with MDA-MB-435 melanoma; 105% in the assay on SW-620 colon; 90.3% in the assay with MCF7 breast; 96.7% in the assay on HCT-116 colon. Moreover, the growth is 113% in the assay on HCC-2998 colon and 108% in the assay with KM12 colon.

With `O=C(/C=C/c1ccco1)c1ccccc1O`, the growth in the assay with T-47D breast is 77.7%; in the assay on BT-549 breast it was 95.6%; in the assay with MDA-MB-435 melanoma, 113%; in the assay with SW-620 colon, 99.7%; in the assay with MCF7 breast, 41.3%; in the assay on HCT-116 colon it was 96.8%. Further, the growth in the assay with HCC-2998 colon is 84.4%; in the assay on KM12 colon it was 99.8%.

For the molecule `CC1=C(/C=C/C(C)=C/C=C(C(=O)O)\C(C)=C\C(=O)O)C(C)(C)CCC1`, the growth in the assay on T-47D breast was 101%; in the assay on BT-549 breast it was 100%; in the assay with MDA-MB-435 melanoma it was 116%; in the assay on SW-620 colon it was 108%; in the assay on MCF7 breast it was 93.8%; in the assay on HCT-116 colon, 105%. For the same molecule, the values for the growth with HCC-2998 colon and in the assay on KM12 colon were 108% and 110%, respectively.

On to `COc1cc(NCCC2CCCCN2)c2ncccc2c1OC` (stereo not drawn), for which the growth with T-47D breast is 38%; in the assay with BT-549 breast it was 91.6%; with MDA-MB-435 melanoma, -62.6% (active); with SW-620 colon, 74.9%; with MCF7 breast, 57.3%; in the assay with HCT-116 colon, 46.9%. Moreover, the growth in the assay on HCC-2998 colon was 80.6%; in the assay on KM12 colon, 87.5%.

In the case of `COc1ccc(N=C2CSc3nnc(-c4cc(F)c(Cl)cc4Cl)n3N2)cc1`, the growth with T-47D breast was -20.1% (active); in the assay on BT-549 breast, -21.2% (active); in the assay on MDA-MB-435 melanoma, -45.6% (active); with SW-620 colon it was -47.1% (active); with MCF7 breast, -34.3% (active); in the assay with HCT-116 colon, -61.4% (active). The growth in the assay on HCC-2998 colon is -71.4% (active); in the assay on KM12 colon, -12.3% (active).

With `NNC(=O)CSc1nc2scc(-c3ccccc3)c2c(=O)n1-c1ccccc1`, the growth is 104% in the assay on T-47D breast; 131% in the assay with BT-549 breast; 121% in the assay on MDA-MB-435 melanoma; 112% in the assay with SW-620 colon; 97.8% in the assay with MCF7 breast; 91.9% in the assay on HCT-116 colon. The figures for the growth with HCC-2998 colon and in the assay with KM12 colon were 84.2% and 108%, respectively.

On to `CN(C)c1nc(-c2ccco2)n2nc(-c3ccc(Cl)cc3)cc2n1`, for which the growth with T-47D breast was 47.9%; with BT-549 breast, 86.7%; in the assay with MDA-MB-435 melanoma, 89.6%; in the assay with SW-620 colon it was 62.7%; in the assay on MCF7 breast, 68.2%; in the assay with HCT-116 colon, 43.4%. Moreover, the growth was 86% with HCC-2998 colon and 84.4% with KM12 colon.

On to `C#CCO[C@H]1CC[C@H](OCC#C)[C@@H]2[C@H]1[C@H]1C[C@@H]3[C@@]4(C)CCC[C@@](C)(C(=O)OC)[C@@H]4CC[C@@]23C=C1C(C)C`, for which the growth in the assay with T-47D breast is 94.6%; with BT-549 breast, 106%; in the assay with MDA-MB-435 melanoma, 106%; with SW-620 colon, 103%; with MCF7 breast, 90.5%; in the assay with HCT-116 colon, 70.4%. The figures for the growth in the assay on HCC-2998 colon and with KM12 colon were 94.6% and 78%, respectively.

Take `NS(=O)(=O)c1ccc(CCn2c(SCC(=O)N/N=C/c3cc4ccccc4[nH]3)nc3ccccc3c2=O)cc1`: the growth in the assay with T-47D breast is 45.2%; in the assay on BT-549 breast, 74.3%; in the assay with MDA-MB-435 melanoma, 45.9%; in the assay on SW-620 colon, 71.9%; in the assay on MCF7 breast, 37.7%; with HCT-116 colon it was 29.6%. Also, the growth with HCC-2998 colon was 88%; in the assay on KM12 colon, 50%.

`COc1ccc(Oc2nc(Nc3ccc(N4CCOCC4)cc3)ncc2NC(=O)Nc2cccc(OC)c2)cc1`: the growth was 75.2% with T-47D breast; 34.3% in the assay with BT-549 breast; 60.2% in the assay with MDA-MB-435 melanoma; 67.5% with SW-620 colon; 88.6% in the assay on MCF7 breast; 19% with HCT-116 colon. Further, the results for the growth in the assay with HCC-2998 colon and in the assay with KM12 colon were 40.3% and 59.2%, respectively.

On to `COc1cc(NC(=O)CSc2nc3ccc(Cl)cc3c(=O)n2-c2ccccc2)cc(OC)c1OC`, for which the growth in the assay with T-47D breast was 85.4%; in the assay with BT-549 breast, 78.9%; in the assay on MDA-MB-435 melanoma, 101%; in the assay with SW-620 colon it was 101%; in the assay on MCF7 breast it was 99.1%; in the assay on HCT-116 colon, 92.5%. Also, the growth in the assay with HCC-2998 colon was 106%; in the assay with KM12 colon it was 100%.

As to `Cc1ccc(NC(=O)c2sc3nc4c(cc3c2N)C(=O)CCC4)cc1Cl`, the growth in the assay on T-47D breast was 105%; with BT-549 breast, 115%; with MDA-MB-435 melanoma, 99.2%; with SW-620 colon, 113%; with MCF7 breast, 102%; in the assay with HCT-116 colon, 105%. Also, the growth in the assay with HCC-2998 colon was 103%; with KM12 colon, 116%.

`CC(C)[C@@]12C[C@@H](OC(=O)C3CO3)[C@@](C)(O1)[C@@H]1CC[C@@H](C)[C@H]1[C@@H]2OC(=O)/C=C/c1ccccc1` (stereo partly drawn): the growth is 58.8% with T-47D breast; 77.1% in the assay on BT-549 breast; 109% in the assay with MDA-MB-435 melanoma; 98.3% in the assay on SW-620 colon; 85.7% with MCF7 breast; 85.9% in the assay with HCT-116 colon. The growth in the assay on HCC-2998 colon was 95%; in the assay with KM12 colon it was 99.7%.

As to `CCCCCCCCN(CCCCCCCC)C(=O)CCl`, the growth was 89.7% with T-47D breast; 98.5% in the assay with BT-549 breast; 108% in the assay on MDA-MB-435 melanoma; 104% with SW-620 colon; 99.6% with MCF7 breast; 90.8% in the assay with HCT-116 colon. Further, the growth in the assay on HCC-2998 colon is 103%; with KM12 colon, 112%.

On to `COc1ccc(C(=O)OC2C(OC3C(O)COC(O[C@H]4C[C@H]5[C@@H]6CC=C7C[C@@H](O)CC[C@]7(C)[C@H]6CC[C@]5(C)[C@H]4[C@H](C)C(=O)CCC(C)C)C3OC(=O)C(C)C)OCC(O)C2O)cc1` (stereo partly drawn), for which the growth in the assay on T-47D breast was -1.53% (active); with BT-549 breast, 14.6%; in the assay with MDA-MB-435 melanoma, -1.62% (active); in the assay with SW-620 colon, -19.5% (active); in the assay with MCF7 breast it was 3.21% (active); with HCT-116 colon it was 10.3%. Besides, the growth in the assay with HCC-2998 colon was 59%; in the assay on KM12 colon, 36.3%.

For `CC(C)CCSc1nc(-c2ccc(F)cc2)c(C#N)c(N2CCN(C)CC2)n1`, the growth is 68.3% in the assay with T-47D breast; 89% with BT-549 breast; 93.6% with MDA-MB-435 melanoma; 90.2% in the assay on SW-620 colon; 83.9% in the assay with MCF7 breast; 79% in the assay with HCT-116 colon. Further, the results for the growth in the assay on HCC-2998 colon and in the assay with KM12 colon were 97.2% and 91.7%, respectively.

Turning to `CCn1c(=O)c(C(=O)NCCCO)c(O)c2ccccc21`, the growth in the assay on T-47D breast is 106%; with BT-549 breast, 150%; in the assay with MDA-MB-435 melanoma, 106%; in the assay on SW-620 colon it was 106%; in the assay on MCF7 breast, 95.2%; with HCT-116 colon it was 104%. Moreover, the growth with HCC-2998 colon is 139%; in the assay on KM12 colon it was 120%.

With `CC(=O)OC[C@H]1O[C@@H](n2c(=O)cc(N)[nH]c2=O)C(OC(C)=O)[C@@H]1OC(C)=O` (stereo partly drawn), the growth in the assay on T-47D breast was 96%; in the assay with BT-549 breast it was 92.8%; in the assay on MDA-MB-435 melanoma, 101%; in the assay with SW-620 colon it was 107%; in the assay with MCF7 breast, 94.9%; in the assay on HCT-116 colon, 103%. In addition, the growth is 106% in the assay on HCC-2998 colon and 111% in the assay with KM12 colon.
